# Screening data (PubChem)
# Shown are actives, neighbours in structure and some others; about 1.2% of the full set was active somewhere.
# RGS16-Gao HTS – modulates binding between human RGS16 and Galphao | O15492+P09471 | bead-based flow cytometry RGS16-Galphao binding, fluorescence; actives lie on both sides | binding response (% of control), % at 10 µM | 220,000 compounds, 0.38% hits;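 also: Galphao activated by GDP with aluminum fluoride before binding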
# Target sequence (O15492 whole entry, looked up): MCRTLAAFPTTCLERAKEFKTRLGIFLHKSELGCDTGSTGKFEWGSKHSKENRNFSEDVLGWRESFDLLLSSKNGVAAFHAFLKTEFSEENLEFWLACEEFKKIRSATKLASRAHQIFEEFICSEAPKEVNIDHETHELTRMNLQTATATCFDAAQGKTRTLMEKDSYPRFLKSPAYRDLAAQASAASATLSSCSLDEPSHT
# Target sequence (P09471 whole entry, looked up): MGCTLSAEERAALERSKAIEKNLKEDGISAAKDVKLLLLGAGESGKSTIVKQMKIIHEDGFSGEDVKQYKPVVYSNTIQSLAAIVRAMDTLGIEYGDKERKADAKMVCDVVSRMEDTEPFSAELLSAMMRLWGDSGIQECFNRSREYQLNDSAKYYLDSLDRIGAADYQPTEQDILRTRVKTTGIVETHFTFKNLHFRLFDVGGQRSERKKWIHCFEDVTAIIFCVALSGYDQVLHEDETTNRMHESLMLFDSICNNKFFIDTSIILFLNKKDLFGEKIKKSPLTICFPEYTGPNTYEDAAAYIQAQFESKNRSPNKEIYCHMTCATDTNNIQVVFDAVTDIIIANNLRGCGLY
# GSH bead fluor – compound fluoresces at 488/530 nm on GSH beads. GSH beads flow cytometry, compound fluorescence 488/530 nm; hits give high values. fluorescence (KMESF) at 10 µM. 190,000 compounds, 0.25% hits; in the data active = fluorescence above about 89;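 also: glutathione beads carrying GST-tagged Bcl family fusion proteins plus one bare bead set; values are compound well signal with DMSO vehicle wells as background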
# Avidin fluor – avidin bead compound fluorescence profile; Avidin beads, compound fluorescence 488/530 nm, flow cytometry; hits give high values; 220,000 compounds, 0.38% hits; fluorescence (KMESF) at 10 µM; AID 1775; in the data active = fluorescence above about 47
# RGS4-Gao reg – modulates binding of RGS4 to human Galphao; AID 1415; binding response (% of control), % at 10 µM; Multiplexed bead flow cytometry; actives lie on both sides; P09471; 220,000 compounds, 0.33% hits; in the data active = binding response below about 49% or above about 150%; inactive = in between;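 also: fluorescent Galphao activated with aluminum fluoride binding bead-coupled RGS4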
# RGS8-Gao reg – regulators of human RGS8-Galphao interaction | multiplexed bead flow cytometry, RGS8-Galphao binding; actives lie on both sides | response (percent of control binding), % at 10 µM | P09471 | 220,000 compounds, 0.34% hits | AID 1423; in the data active = response below about 60% or above about 140%; inactive = in between;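 also: Galphao activated as the GDP aluminium fluoride complex binding bead-coupled RGS8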
# RGS7-Gao reg – regulators of human RGS7-Galphao interaction. binding response (% of control), % at 10 µM. Multiplexed bead flow cytometry, RGS7-Galphao binding; actives lie on both sides. P09471. 220,000 compounds, 0.35% hits; in the data active = binding response below about 49% or above about 150%; inconclusive = no clear call, values can overlap the other calls; inactive = in between;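 also: fluorescent Galphao held in activated GDP-AlF4 state binding bead-coupled RGS7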
# RGS-Gao – regulators of human RGS4-Galphao interaction | shares compounds with RGS16-Gao HTS | multiplexed bead flow cytometry, RGS–Galpha-o binding | RGS4–Galpha-o binding response, % at 10 µM | 1,600 compounds, 99% hits | AID 1504;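 also: fluorescently labeled Galpha-o bound to GDP with aluminium fluoride binding biotinylated RGS beads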
# Biotin-avidin – interferes with biotinylated probe binding to avidin beads; 1,700 tested, under 10 active; inhibition, % at 10 µM; shares compounds with RGS16-Gao HTS; streptavidin beads, fluorescein-biotin binding, flow cytometry;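 active = inhibition above 50%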;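 also: median green fluorescence of gated singlet beads compared with DMSO control wells; 0% = DMSO wells and 100% = complete loss of bead fluorescence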
# RGS8-Gao confirm – RGS8-Galphao interaction regulation, single point confirmation; bead-based flow cytometry RGS8-Galphao binding, fluorescence; actives lie on both sides; AID 1836; binding response (% of control), % at 10 µM; shares compounds with RGS16-Gao HTS; 1,700 compounds, 3% hits; in the data active = binding response below about 72% or above about 130%; inactive = in between;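 also: Galphao activated as GDP AlF4 complex before binding bead RGS8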
# RGS7-Gao confirm – confirmation of regulators of human RGS7-Galphao interaction; AID 1837; 1,700 compounds, 7.8% hits; shares compounds with RGS16-Gao HTS; bead-based flow cytometry RGS7-Galphao binding; actives lie on both sides; response (percent of control binding), % at 10 µM; in the data active = response below about 75% or above about 130%; inactive = in between;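 also: fluorescent Galphao activated with GDP and aluminum fluoride binding bead-coupled RGS7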
# RGS16-Gao conf – RGS16-Galphao interaction regulation, single point confirmation. shares compounds with RGS16-Gao HTS. bead-based flow cytometry, RGS16-Galphao binding; actives lie on both sides. response (% of control binding), % at 10 µM. 1,700 compounds, 4% hits; in the data active = response below about 74% or above about 130%; inactive = in between;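 also: Galphao activated as the GDP aluminium fluoride complex binding bead-coupled RGS16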
# RGS4-Gao confirm – confirmation of regulators of human RGS4-Galphao interaction. 1,700 compounds, 4% hits. RGS4-Galphao binding, multiplexed bead flow cytometry; actives lie on both sides. shares compounds with RGS16-Gao HTS. binding response (% of control), % at 10 µM; in the data active = binding response below about 74% or above about 130%; inactive = in between
# RGS19-Gao conf – RGS19-Galphao interaction regulation, single point confirmation. 1,700 compounds, 5% hits. response (percent of control binding), % at 10 µM. bead-based flow cytometry RGS19-Galphao binding; actives lie on both sides. AID 1841. shares compounds with RGS16-Gao HTS; in the data active = response below about 50% or above about 160%; inactive = in between;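 also: 100% = no compound control and 0% = blank background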
# Active calls of the source: *; ? = inconclusive; nt = no result given; [ ] = dose if it differs, or a comment. Unless noted, no rule for the calls is given here.
SMILES,RGS16-Gao HTS,GSH bead fluor,Avidin fluor,RGS4-Gao reg,RGS8-Gao reg,RGS7-Gao reg,Biotin-avidin,RGS8-Gao confirm,RGS7-Gao confirm,RGS16-Gao conf,RGS4-Gao confirm,RGS19-Gao conf,others
COc1ccc(NP(=O)(Nc2ccc(OC)cc2)Oc2ccccc2)cc1,105.6,15,23,99.8,98.0,104.0,nt,nt,nt,nt,nt,nt,
O=C(N=Nc1c(O)[nH]c(=O)[nH]c1=O)C1COc2cc3ccccc3cc2O1 (stereo unspecified),101.8,10,11,99.7,99.7,100.3,nt,nt,nt,nt,nt,nt,
Nc1ccccc1C(=O)OC1CSC1,96.8,13,40,98.3,97.9,98.7,nt,nt,nt,nt,nt,nt,
O=c1[nH]c(=O)n(Cc2ccco2)c(O)c1C=NCc1cccs1,95.0,13,32,95.7,96.6,95.0,nt,nt,nt,nt,nt,nt,
COc1ccc(C(c2c(O)c3ccccc3oc2=O)c2c(C)n(C)n(-c3ccccc3)c2=O)cc1 (stereo unspecified),91.8,23,13,95.8,100.0,93.8,nt,nt,nt,nt,nt,nt,
Cc1c(C(c2ccc(F)cc2)c2c(O)c3ccccc3oc2=O)c(=O)n(-c2ccccc2)n1C (stereo unspecified),84.3,21,3,67.2,45.6*,37.7*,0.1,107.6,110.0,112.9,106.5,112.0,RGS-Gao=67.2*
O=C(O)CC1OCC=C2CN3CCC45C6=CC(=O)C(=O)C([N+](=O)[O-])=C6NC4C1C2CC35 (stereo unspecified),47.3,nt,2,46.1*,69.1,?,-1.1,99.5,97.3,97.5,101.3,98.3,
O=C(CCC(=O)N1CCC2(CC1)OCCO2)Nc1nnc(C(F)(F)F)s1,99.7,21,9,101.8,102.1,99.4,nt,nt,nt,nt,nt,nt,
CCOP(=O)(OCC)C(O)c1ccc(OC)cc1 (stereo unspecified),nt,nt,nt,nt,nt,nt,1.3,95.6,86.7,92.7,91.2,68.6,
COc1ccc(C(O)P(=O)(OC(C)C)OC(C)C)cc1 (stereo unspecified),103.2,nt,19,106.8,99.0,?,nt,nt,nt,nt,nt,nt,
O=C(NC12CC3CC(CC(C3)C1)C2)OC1CN2CCC1CC2 (stereo unspecified),127.7,nt,10,166.7*[activator],101.3,?,1.0,99.7,102.2,98.7,100.4,99.6,
C=C1C(=O)O[C@@H]2C[C@@H](C)[C@@H]3C4OC4C(=O)[C@@]3(C)[C@@H](O)[C@H]12 (stereo partly specified),93.3,nt,9,97.3,98.7,?,nt,nt,nt,nt,nt,nt,
Nc1c([N+](=O)[O-])cc(F)c(N2CCNCC2)c1Br,40.5,10,0,44.0*,51.9*,39.3*,0.1,104.2,100.6,104.0,99.3,89.0,
O=P(Nc1ccccc1)(Nc1ccccc1)Oc1ccccc1,10.5*,30,5,80.5,62.3,81.2,0.4,99.4,105.9,102.5,104.8,105.5,RGS-Gao=80.5*
O=c1c2ccccc2nc(CNc2ccccc2)n1-c1ccccc1,94.3,nt,8,96.3,96.6,?,nt,nt,nt,nt,nt,nt,
